Source: PubChem BioAssay
GIRK2 act = activators of NPY4-receptor-primed GIRK2 channels, summary, cell-based, HEK293, thallium flux | 34,000 tested, under 10 active | activation (% efficacy), % for hits at 37.5 µM | HEK293 GIRK2/NPY4 cells, thallium flux fluorescence | G protein-activated inward rectifier potassium channel 2 (Homo sapiens), P48051;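 active means primary screen hit, no activity in plain HEK293 cells, and in GIRK2-only cells above 5% efficacy rising with concentration; inactive means the rest, including fluorescent compounds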;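 further: efficacy is normalized control-subtracted fluorescence 15 s after thallium addition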
Target sequence (P48051 whole entry, looked up): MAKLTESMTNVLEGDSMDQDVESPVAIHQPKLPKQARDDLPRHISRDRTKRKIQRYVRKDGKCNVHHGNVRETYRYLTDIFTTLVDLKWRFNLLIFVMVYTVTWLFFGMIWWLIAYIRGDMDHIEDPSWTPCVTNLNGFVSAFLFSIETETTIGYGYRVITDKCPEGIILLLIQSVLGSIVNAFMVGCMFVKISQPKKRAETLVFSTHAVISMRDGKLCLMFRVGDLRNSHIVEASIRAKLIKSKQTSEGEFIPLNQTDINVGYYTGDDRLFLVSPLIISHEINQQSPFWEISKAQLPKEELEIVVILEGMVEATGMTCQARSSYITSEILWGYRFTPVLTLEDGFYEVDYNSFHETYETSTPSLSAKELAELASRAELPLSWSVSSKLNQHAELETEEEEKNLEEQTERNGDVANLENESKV
AMPAR-TARP mod = modulators of GluA2-stargazin AMPA receptor complexes, primary screen, cell-based, membrane potential dye. HEK293 GluA2+stargazin, membrane potential dye (FDSS), glutamate EC50; hits were called plate by plate, in both directions. calls only at 30 µM. 40,000 tested, 3.5% active;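 active means any of four per-well response measures lying three or more SD from its plate-wide compound average, in either direction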
Calls only; – = inactive; · = no result given; + = active, no number. The full list was thinned out, with hits kept by preference.

SMILES | GIRK2 act | AMPAR-TARP mod
O=C(c1ccc(Cl)c(S(=O)(=O)N2CCCCC2)c1)N1CCN(c2ccc(F)cc2)CC1 | · | –
O=C(NCCOc1cccc(C(F)(F)F)c1)c1ccc(Cl)c([N+](=O)[O-])c1 | – | –
COc1ccc(CCC(=O)NCCn2ncc3c(N4CCCCC4)ncnc32)cc1 | – | +
CCN(CC)c1ccc(C2C(C(=O)Nc3cccc(C(F)(F)F)c3)=C(C)NC3=C2C(=O)CCC3)cc1 (configuration not stated) | · | –
O=C(/C=C/c1cc2cc3c(cc2nc1Cl)OCO3)C1CC1 | · | +
COCC(C)(O)CNC(=O)c1ccc(Cl)cc1 (configuration not stated) | – | +
O=C(NCC1(c2ccccc2)CCOCC1)c1ccccc1C(F)(F)F | – | –
CCOC(=O)CCC(=O)Nc1cccc(N2CCCC2=O)c1 | – | –
Cc1cccc(-n2ncc3c(=O)[nH]c(-n4nc(C)cc4NC(=O)C4CC4)nc32)c1 | – | –
C=C(C)Cn1c(=O)c2c(nc3n(-c4cc(OC)ccc4OC)c(-c4ccccc4)cn23)n(C)c1=O | – | +
CCn1ccc(C(=O)Nc2nc3c(OC)ccc(Cl)c3s2)n1 | – | ·
O=C1CC(NC(=O)c2ccccc2Oc2ccccc2)CN1 (configuration not stated) | · | +
COc1ccc(/C=C/C(=O)Nn2cnc3c(cnn3C(C)(C)C)c2=O)cc1OC | – | –
CCc1ccccc1-n1c(-c2ccccc2)cn2c3c(=O)n(CCOC)c(=O)n(C)c3nc12 | · | +
Cc1ccc(S(=O)(=O)N(C)CC(O)CN2CCOCC2)cc1 (configuration not stated) | – | –
CCS(=O)(=O)N1CCCc2cc(NC(=O)NCc3ccccc3)ccc21 | – | –
COc1ccc(OC)c(S(=O)(=O)Nc2ccc3c(c2)CCCN3S(=O)(=O)c2ccccc2)c1 | · | –
COc1ccc(SCC(=O)N2CCN(c3nc4ccc([N+](=O)[O-])cc4s3)CC2)cc1 | · | –
CCCC(=O)Nc1ccc(C(=O)NCCNC(=O)c2ccccc2OC)cc1 | – | –
O=C(Nc1ccc(F)c(C(F)(F)F)c1)C1CCN(C(=O)NC2CC2)CC1 | – | +
CC(C)n1c(C2CC(=O)N(C(C)(C)C)C2)nc2ccccc21 (configuration not stated) | · | –
O=S(=O)(c1ccccc1)N1CCN(c2ccc(Nc3ccncc3)nn2)CC1 | – | –
NC(=O)c1ccsc1NC(=O)C1CCCCC1 | – | –
O=C1/C(=C/c2cccs2)Oc2cc(OC(=O)C3CC3)ccc21 | · | –
O=C(NC1CCCCC1)N(CCCO)CC(O)Cn1c2ccccc2c2ccccc21 (configuration not stated) | – | –
SMILES | GIRK2 act | AMPAR-TARP mod
O=C(Nc1cc(-c2ccccc2)nn1CCO)c1cccc(Cl)c1 | – | +
CCCS(=O)(=O)N1CCCc2cc(NC(=O)NCCCc3ccccc3)ccc21 | – | +
O=C(c1nc2ccccc2s1)N1CCC(c2ccsc2)CC1 | – | –
Cc1cc(Nc2ccc(Cl)cc2)nc(-n2cc([N+](=O)[O-])cn2)n1 | – | +
COc1ccc(OC)c(S(=O)(=O)Nc2ccc3c(c2)N(S(=O)(=O)c2ccccc2)CCC3)c1 | · | +
CS(=O)(=O)c1ccc(Nc2nc(CC(=O)Nc3ccc(C(N)=O)cc3)cs2)cc1 | – | –
Cc1cc(=O)n(CC(=O)Nc2nc3ccccc3[nH]2)cn1 | – | –
O=C1NC(=O)C2(CCN(S(=O)(=O)c3ccccc3Cl)CC2)N1 | – | –
COc1ccc(CNC(=O)C(=O)NCC2CCN(Cc3ccco3)CC2)cc1 | – | +
CC(=O)Cn1c(=O)c2c(nc3n(-c4cc(C)cc(C)c4)c(C)cn23)n(C)c1=O | · | –
CCc1cccc(C)c1NC(=O)c1c(-c2ccccc2Cl)noc1C | – | –
CCN1CCc2c(sc(NC(=O)c3ccc(C)c(C)c3)c2-c2nc3ccccc3s2)C1 | · | –
Cc1ccc(NC(=O)Cn2cnc3c(nnn3C)c2=O)c(C)c1 | – | –
CCOC(=O)c1c(NC(=O)c2ccn(C)n2)sc2c1CCN(C(C)=O)C2 | – | +
COc1nn(C)cc1C(=O)NCC(=O)Nc1ccc(C#N)cc1 | – | –
O=C(CCc1ccccc1)N1CCN(Cc2nc(-c3cccs3)cs2)CC1 | – | –
O=C(NCCc1ccccc1)C(=O)NCC1CCN(C(=O)COc2ccccc2)CC1 | – | +
CC(C)c1cc(=O)[nH]c2cc(NC(=O)Cc3ccc(F)cc3)ccc12 | – | ·
O=C(NC1CC1)c1nn(-c2ccc(F)cc2)cc1OCc1ccccc1 | – | –
CCOc1ccc(N2C(=O)/C(=C\c3ccc(O)cc3)SC2=S)cc1 | · | +
Cc1cn(C)nc1C(=O)Nc1nc2ccc(S(C)(=O)=O)cc2s1 | – | +
CCC(=O)Nc1sc2c(c1-c1nc3ccccc3s1)CCN(C(C)C)C2 | · | –
O=C(Nc1ccc(Cl)cc1)N(CCCO)CC(O)Cn1c2ccccc2c2ccccc21 (configuration not stated) | – | +
COc1ccc(S(=O)(=O)NCCOC23CC4CC(CC(C4)C2)C3)cc1OC | · | –
